Test results published in PMC4552634, “A New Set of Chemical Starting Points with Plasmodium falciparum Transmission-Blocking Potential for Antimalarial Drug Discovery” (PLoS ONE, 2015).
The whole screen tested about 13,000 compounds, of which about 3,200 (25%) showed an effect of 50% or more. This is one part of the list.

tested on: P. falciparum stage V gametocytes; design: BacTiter-Glo ATP luminescence viability of purified stage V gametocytes in 384-well plates, per cent inhibition versus DMSO; details: 48 h, 5 µM; inhibitor

Structure (SMILES)	% Inhibition [%]
Fc1ccc2nc(-c3cccc(-c4cccc(CNCCc5ccncc5)c4)c3)[nH]c2c1 [TCMDC-132857]	-45.49
Cn1c(Sc2ncnc3sccc23)nc2ccccc21 [TCMDC-124514]	74.1
CCCNC(=O)CN1CN(c2ccccc2)C2(CCN(C(=O)c3ccc(C(C)(C)C)cc3)CC2)C1=O [TCMDC-125173]	-65.45
CNC(=O)c1cc(F)c(F)cc1Nc1nc(Nc2cccc(CS(C)(=O)=O)c2)ncc1Cl [TCMDC-134060]	-6.741
COc1ccc2c(c1)Nc1ccc(Cl)cc1C2N (stereo not shown) [TCMDC-141985]	106.2
CC(CO)(CO)NCc1cc2c3ccccc3c(CNC(C)(CO)CO)cc2c2ccccc12 [TCMDC-137752]	88.47
Fc1ccc(OC2CN(c3nccc(NCc4ccccc4Cl)n3)C2)cc1 [TCMDC-135110]	91.97
Cc1cccc(C(O)CNc2ccnc(Nc3cccc(-c4csc(C)n4)c3)n2)c1 (stereo not shown) [TCMDC-136568]	-28.27
COc1c(C2CCN(CCCCNC(=O)c3ccc(-c4ccc(Cl)cc4)cn3)CC2)ccc2c1CCCC2 [TCMDC-134687]	70.09
Cc1nc(C(=O)N2CCCC[C@H]2CNC(=O)c2ccc(-c3ccc(N4CCCC4=O)cc3C)cc2)c(-c2ccc(F)cc2)s1 [TCMDC-141437]	4.719
O=C(Nc1ccsc1)Nc1cccc(-c2ccc(-c3nc4ccc(C(F)(F)F)cc4[nH]3)cc2)c1 [TCMDC-133210]	-6.282
CCN1CCC(N(Cc2ccc(-c3ccc(C(F)(F)F)cc3)cc2)C(=O)Cn2c(CCc3cccc(F)c3F)cc(=O)c3ccccc32)C1 (stereo not drawn) [TCMDC-141300]	90.33
COc1ccc(-c2nnc(Sc3ccc(C#N)c([N+](=O)[O-])c3)n2CC(C)C)cc1 [TCMDC-135584]	36.77
CN(C)CCCOc1ccc(CCCCc2ccc(Cl)cc2C(=O)c2ccccc2)cc1 [TCMDC-131856]	31.42
CS(=O)(=O)CCNCc1cc(-c2cc3ncnc(Nc4ccc(OCc5cccc(F)c5)c(Cl)c4)c3s2)cs1 [TCMDC-138726]	-0.4482
O=C(Nc1cccc(F)c1)N1CCC(CN2CCOC(c3ccccc3)(c3ccccc3)C2)CC1 [TCMDC-136345]	66.91
CC(C)c1sc(N2CCN(C)CC2)nc1C(=O)NCCc1ccc(Br)cc1 [TCMDC-134294]	2.102
NC(=O)c1cccc(CNC(=O)NC[C@H]2CN(Cc3ccc(Cl)c(Cl)c3)CCO2)c1 [TCMDC-138745]	31.93
COc1ccc(N2CCN(CCCOc3ccc(NC(=O)c4cc(Cl)cc(Cl)c4)cc3)CC2)c(OC)c1 [TCMDC-138225]	-23.18
Cc1cc(Cl)c(S(=O)(=O)N2CCc3ccccc32)cc1OCC(=O)NC1CCCCC1 [TCMDC-124369]	-19.22
O=C(NOCCCCOc1ccc(Cl)c(Cl)c1)c1ccccc1 [TCMDC-131761]	-3.28
CC(=O)Nc1ccc(CN(Cc2ccc(OC(C)(C)C)cc2)Cc2ccc3c(c2)OCCO3)cc1 [TCMDC-136616]	-22.37

Structure (SMILES)	% Inhibition [%]
CCOC(=O)CCCCCNC[C@H](O)c1ccccc1 [TCMDC-131776]	-2.137
CCCCCCCC1CC(CC(=O)Nc2ccnc3ccc(OC)cc23)CN1 (stereo not shown) [TCMDC-139305]	20.34
CCCc1cc(Cc2cnc(N)nc2N)cc(CCC)c1OCCCCC(=O)OCC [TCMDC-137294]	0.6782
Cc1ccccc1C(=O)NC(NC(=S)Nc1ccc([N+](=O)[O-])cc1)C(Cl)(Cl)Cl (stereo not shown) [TCMDC-124151]	-7.269
CC(C)CC(=O)N1CCNC[C@@H]1C(=O)NCc1ccc(Cl)c(Cl)c1 [TCMDC-141242]	45.03
CCOc1cc(C(=O)NCCc2ccc(Cl)c(Cl)c2)ccc1-c1nc2ccc(Cl)cc2[nH]1 [TCMDC-140905]	-12.3
C=CCn1c(SCc2c(C)noc2C)nc2scc(-c3cccs3)c2c1=O [TCMDC-125027]	-8.905
CN1CCCN(Cc2cccc(-c3ccc(NC(=O)c4cccc(C#N)c4)cc3)c2)CC1 [TCMDC-132673]	15.02
Cc1ccc(Nc2nccc(Nc3ccc4c(c3)nc(Nc3cc(C(C)(C)C)on3)n4C)n2)cc1S(C)(=O)=O [TCMDC-141889]	96.33
COc1cccc(C(=O)Nc2ccc(Nc3nc(C)cc(N(C)C)n3)cc2)c1 [TCMDC-124720]	-4.624
CCCCCCCOc1ccc(NC(=O)Nc2ccc(Cn3ncc(N4CCCNCC4)c(Cl)c3=O)cc2)cc1 [TCMDC-133318]	42.33
N=c1n(CCN2CCCC2)c2ccccc2n1CC(O)c1ccc(Cl)c(Cl)c1 (stereo not drawn) [TCMDC-124063]	70.46
COC(=O)c1cccc(CN(CCC(O)(C(F)(F)F)C(F)(F)F)C(=O)CC2CCCC2)c1 [TCMDC-133482]	48.89
O=C(Nc1ccc(Cl)cc1)Nc1cccc(-c2ccc(-c3nc4ccc(F)cc4[nH]3)cc2)c1 [TCMDC-133183]	78.47
Cc1cc(N[C@@H](Cc2ccccc2)C(=O)NCCc2ccccc2)nc(NCc2ccccc2C)n1 [TCMDC-134907]	-0.7865
CCOC(=O)c1c(SCc2cccc(F)c2F)[nH]c2ccccc2c1=O [TCMDC-141118]	58.44
NC(N)=NC(=O)Nc1ccc([N+](=O)[O-])c(Cl)c1 [TCMDC-137468]	-7.379
CC(CON1C(N)=NC(N)=NC1(C)C)Cc1ccc(Cl)cc1Cl (stereo not shown) [TCMDC-131712]	20.42
C[C@H](Cc1ccc(OCCCCCCOc2ccc(C[C@@H](C)NC(=O)[C@H](O)c3cccc(Cl)c3)cc2)cc1)NC[C@H](O)c1cccc(Cl)c1 [TCMDC-131571]	-3.505
COc1ccccc1NC(=O)Nc1cccc(-c2cccc(-c3nc4c(C)cccc4[nH]3)c2)c1 [TCMDC-133204]	-4.891
O=C(c1cccc(Cl)c1)N1CCN(c2ccc([N+](=O)[O-])c(NC3CC3)c2)CC1 [TCMDC-125827]	67.12
